Records with an inconclusive call do not appear. Entries that show only a call come without a potency. Activity calls are given as the source filed them. Calls follow the shape of the dose curve; as a rule, active = well fitted inhibition curve with a large enough effect; inconclusive = small, poorly fitted or top-dose-only effect; inactive = flat fitted curve, though single readings scatter.
Tests used:
Experiment in all cases: qHTS profiling for inhibitors of Plasmodium falciparum proliferation (AID 504749); also: nearly all actives have a fitted effect of over 60% in size
Settings in all cases: P. falciparum in erythrocytes, SYBR Green DNA, 72 h; series mostly up to 28.7 µM
AS120 = tested on: AS120
Summary of the method: (§1)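 Quantitative HTS: compounds pinned into medium, infected erythrocytes added (0.3% parasitemia, 2.5% hematocrit), 72 h culture at 37 C under 5% CO2. Saponin/Triton lysis with SYBR Green I, overnight RT, then fluorescence read.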

ATS189 = tested on: ATS189
Summary of the method: as §1

ATS95 = tested on: ATS95
Summary of the method: as §1

C2A = tested on: C2A
Summary of the method: as §1

CP185 = tested on: CP185
Summary of the method: as §1

CP191 = tested on: CP191
Summary of the method: as §1

CP192 = tested on: CP192
Summary of the method: as §1

CP194 = tested on: CP194
Summary of the method: as §1

CP201 = tested on: CP201
Summary of the method: as §1

CP203 = tested on: CP203
Summary of the method: as §1
Potency is read from the fitted curve at half-maximal effect.

| SMILES | Potency (AS120) | Potency (ATS189) | Potency (ATS95) | Potency (C2A) | Potency (CP185) | outcome (CP191) | outcome (CP192) | outcome (CP194) | outcome (CP201) | Potency (CP203) |
| --- | --- | --- | --- | --- | --- | --- | --- | --- | --- | --- |
| NC(=O)CC[C@@H](N)C(=O)O | inactive | inactive | inactive | inactive | inactive | inactive | inactive | inactive | inactive | inactive |
| C[N+](C)(C)CC[N+]1(C)Cc2c(Cl)c(Cl)c(Cl)c(Cl)c2C1 | inactive | inactive | inactive | inactive | inactive | inactive | inactive | inactive | inactive | inactive |
| Cc1cccc(Nc2ccccc2C(=O)O)c1C | inactive | inactive | inactive | inactive | inactive | inactive | inactive | inactive | inactive | inactive |
| Cc1cccc(C)c1NC(=O)CC12CCCN1CCC2 | inactive | inactive | inactive | inactive | inactive | inactive | inactive | inactive | inactive | inactive |
| O=C(NCCCN1CCOCC1)c1ccc(Cl)cc1 | inactive | inactive | inactive | inactive | inactive | inactive | inactive | inactive | inactive | inactive |
| CCc1cccc(CC)c1NC(=O)CN(CC(=O)O)CC(=O)O | inactive | inactive | inactive | inactive | inactive | inactive | inactive | inactive | inactive | inactive |
| NC(N)=NCCN1CCCCCCC1 | inactive | inactive | inactive | inactive | inactive | inactive | inactive | inactive | inactive | inactive |
| Cn1c(=O)c2c(ncn2CCO)n(C)c1=O | inactive | inactive | inactive | inactive | inactive | inactive | inactive | inactive | inactive | inactive |
| O=C(c1ccccc1)C(O)c1ccccc1 (stereo not drawn) | inactive | inactive | inactive | inactive | inactive | inactive | inactive | inactive | inactive | inactive |
| C[C@@H](N)C(=O)O | inactive | inactive | inactive | inactive | inactive | inactive | inactive | inactive | inactive | 9530 nM (active) |
| CCCCCCCC(=O)OCC(COC(=O)CCCCCCC)OC(=O)CCCCCCC | inactive | inactive | inactive | inactive | inactive | inactive | inactive | inactive | inactive | inactive |
| C[C@@H]1CCC[C@H](C)N1 | inactive | inactive | inactive | inactive | inactive | inactive | inactive | inactive | inactive | inactive |
| COc1cc(C(=O)NCCCCCC(=O)O)cc(OC)c1OC | inactive | inactive | inactive | inactive | inactive | inactive | inactive | inactive | inactive | inactive |
| O[C@@H]1CO[C@H]2[C@@H]1OC[C@@H]2O | inactive | inactive | inactive | inactive | inactive | inactive | inactive | inactive | inactive | inactive |
| O=C(O)c1cc(=O)c2ccccc2o1 | inactive | inactive | inactive | inactive | inactive | inactive | inactive | inactive | inactive | inactive |
| COc1ccccc1Oc1c(NS(=O)(=O)c2ccc(C(C)(C)C)cc2)nc(-c2ncccn2)nc1OCCO | inactive | inactive | inactive | inactive | inactive | inactive | inactive | inactive | inactive | inactive |
| CC(=O)SC[C@@H](Cc1ccccc1)C(=O)NCC(=O)OCc1ccccc1 | inactive | inactive | inactive | inactive | inactive | inactive | inactive | inactive | inactive | inactive |
| CC(C)(C)C(=O)OCOC(=O)[C@@H]1N2C(=O)[C@@H](NC(=O)[C@H](N)c3ccccc3)[C@H]2SC1(C)C | inactive | inactive | inactive | inactive | inactive | inactive | inactive | inactive | inactive | inactive |
| Cc1cc(C)c(NC(=O)CN(CC(=O)O)CC(=O)O)c(C)c1Br |  |  |  |  |  |  | inactive | inactive | inactive | inactive |
| CC(=O)N(CC(O)CO)c1c(I)c(C(=O)NCC(O)CO)c(I)c(C(=O)NCC(O)CO)c1I (stereo not drawn) | inactive |  | inactive | inactive | inactive |  | inactive | inactive | inactive | inactive |
| NC(=O)CCCCC1CCSS1 (stereo not drawn) |  |  | inactive | inactive | inactive | inactive | inactive | inactive | inactive | inactive |
| CN1C(C)(C)CCCC1(C)C | inactive | inactive | inactive | inactive | inactive | inactive | inactive | inactive | inactive | inactive |
| CC(CN(C)C)C(C)(O)Cc1ccc(Cl)cc1 (stereo not drawn) |  |  |  | inactive |  | inactive |  |  | inactive | 13500 nM (active) |
| CCN1CC(CCN2CCOCC2)C(c2ccccc2)(c2ccccc2)C1=O (stereo not drawn) | inactive |  | inactive | inactive | inactive | inactive | inactive | inactive | inactive |  |
| CC(C)CCCC(C)CCCC(C)CCCCC(C)CCCC(C)CCCC(C)C (stereo not drawn) | inactive | inactive |  | inactive | inactive | inactive | inactive | inactive | inactive | inactive |
| CN1C[C@@H]2C[C@H]1CN2c1cc2c(cc1F)c(=O)c(C(=O)O)cn2C1CC1 |  |  |  |  |  |  | inactive |  |  |  |

| SMILES | Potency (AS120) | Potency (ATS189) | Potency (ATS95) | Potency (C2A) | Potency (CP185) | outcome (CP191) | outcome (CP192) | outcome (CP194) | outcome (CP201) | Potency (CP203) |
| --- | --- | --- | --- | --- | --- | --- | --- | --- | --- | --- |
| NNc1nnc(NN)c2ccccc12 | inactive | inactive | inactive | inactive | inactive | inactive | inactive | inactive |  | inactive |
| Nc1ncnc(Nc2ccccc2)n1 | inactive | inactive | inactive | inactive | inactive |  | inactive | inactive | inactive | inactive |
| Cc1cc(=O)[nH]c(=S)[nH]1 | inactive | inactive | inactive | inactive | inactive | inactive | inactive | inactive | inactive | inactive |
| COc1ccc2cc(CCC(C)=O)ccc2c1 |  | inactive | inactive | inactive | inactive | inactive | inactive | inactive | inactive | inactive |
| CC(=O)Nc1ccccc1 | inactive | inactive |  | inactive | inactive | inactive | inactive | inactive | inactive | inactive |
| CCCCCC(C)N (stereo not drawn) |  |  | inactive | inactive | inactive |  | inactive | inactive | inactive | inactive |
| NCc1ccc(S(N)(=O)=O)cc1 | inactive |  | inactive | inactive | inactive | inactive | inactive | inactive | inactive | inactive |
| CCN(CC)S(=O)(=O)c1ccc(C(=O)O)cc1 | inactive | inactive | inactive | inactive | inactive | inactive |  | inactive | inactive | inactive |
| O=C1C(c2[nH]c3ccccc3c2O)=Nc2ccccc21 |  |  | inactive |  | inactive |  | inactive | inactive | inactive |  |
| CC[N+](C)(CC)CCOC(=O)C1c2ccccc2Oc2ccccc21 | inactive | inactive | inactive | inactive | inactive |  | inactive | inactive | inactive | inactive |
| FC(F)(F)C(Cl)Br (stereo not drawn) | inactive | inactive | inactive | inactive | inactive | inactive | inactive |  | inactive | inactive |
| Cc1[nH]c(C)c(Cl)c(=O)c1Cl | inactive | inactive | inactive | inactive | inactive |  | inactive | inactive |  | inactive |
| C[C@H]1COc2c(C3(N)CC3)c(F)cc3c(=O)c(C(=O)O)cn1c23 | inactive | inactive | inactive | inactive | inactive | inactive | inactive | inactive | inactive | inactive |
| CCOC(N)=O | inactive | inactive | inactive | inactive | inactive | inactive | inactive | inactive | inactive | inactive |
| Cc1cc(OI)c(C(C)C)cc1-c1cc(C(C)C)c(OI)cc1C |  |  |  |  | inactive |  |  | inactive | inactive | inactive |
| CC(=O)OCC(COC(C)=O)OC(C)=O | inactive | inactive | inactive | inactive | inactive | inactive |  | inactive | inactive | inactive |
| Cc1cc(-n2nc3ccc(Cl)cc3n2)c(O)c(C(C)(C)C)c1 |  |  |  |  |  |  | inactive | inactive | inactive | inactive |
| Cc1cc(O)cc(C)c1Cl | inactive |  |  | inactive | inactive |  | inactive | inactive | inactive | inactive |
| CC(=O)N[C@@H](Cc1ccc(O)cc1)C(=O)O | inactive | inactive | inactive | inactive | inactive | inactive | inactive | inactive | inactive | inactive |
| CCN(CC)CC1CCCCN1CC(=O)N1c2ccccc2C(=O)Nc2cccnc21 (stereo not drawn) | inactive | inactive | inactive | inactive | inactive | inactive | inactive | inactive | inactive | inactive |
| NC(N)=NS(=O)(=O)c1ccc(N)cc1 | inactive | inactive |  | inactive | inactive | inactive | inactive | inactive | inactive | inactive |
| CC(=O)OC[C@H]1O[C@@](COC(C)=O)(O[C@H]2O[C@H](COC(C)=O)[C@@H](OC(C)=O)[C@H](OC(C)=O)[C@H]2OC(C)=O)[C@@H](OC(C)=O)[C@@H]1OC(C)=O |  |  |  | inactive |  |  | inactive | inactive | inactive | inactive |
| O=C1c2ccccc2C(=O)C1c1ccc(Br)cc1 | inactive | inactive |  | inactive | inactive |  | inactive | inactive | inactive |  |
| CCCCCCCCCCOc1cc2c(=O)c(C(=O)OCC)c[nH]c2cc1OCC | 2 nM (active) | 1.3 nM (active) | 2.8 nM (active) | 10 nM (active) | 2.2 nM (active) |  | inactive |  |  |  |
| NC(=O)c1ccc([N+](=O)[O-])cc1Cl | inactive |  | inactive | inactive | inactive |  | inactive | inactive | inactive | inactive |
| COc1ccc(C(=O)N2CCN(CC(=O)N3CCOCC3)CC2)cc1 | inactive | inactive | inactive | inactive | inactive | inactive | inactive | inactive | inactive | inactive |
